Measured values from PubChem BioAssay (NCI).
The panel holds about 83,000 compounds, 20% with a hit somewhere; the sample as a whole holds those more often.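 Values shown are percent growth following 48 h exposure of cells in 96-well plates to a single concentration of compound; below 10 was considered active.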 Calls of active or inactive are those of the source.

Legend:
Assay in all cases: NCI-60 one-dose screen, 48 h (100 = growth as untreated, 0 = no growth, -100 = all killed)
SR leukemia = settings: 10 µM unless noted
RPMI-8226 leukemia = settings: 10 µM unless noted
OVCAR-8 ovarian = settings: 10 µM unless noted
OVCAR-5 ovarian = settings: 10 µM unless noted
OVCAR-4 ovarian = settings: 10 µM
IGROV1 ovarian = settings: 10 µM unless noted
OVCAR-3 ovarian = settings: 10 µM unless noted
HS 578T breast = settings: 10 µM unless noted
NCI/ADR-RES ovarian = settings: 10 µM unless noted
T-47D breast = settings: 10 µM unless noted
BT-549 breast = settings: 10 µM unless noted
MDA-MB-435 melanoma = settings: 10 µM unless noted
SW-620 colon = settings: 10 µM unless noted
MCF7 breast = settings: 10 µM unless noted
HCT-116 colon = settings: 10 µM unless noted
HCC-2998 colon = settings: 10 µM unless noted
KM12 colon = settings: 10 µM unless noted
SK-OV-3 ovarian = settings: 10 µM unless noted

Measured: growth

CCOC(=O)c1nn(C2CCCCO2)c2ccc(NC(=O)CN3CCCC3)cc12 (stereo not drawn)
inactive: SR leukemia 103% | RPMI-8226 leukemia 105% | OVCAR-8 ovarian 101% | OVCAR-5 ovarian 99.1% | OVCAR-4 ovarian 99.4% | IGROV1 ovarian 102% | OVCAR-3 ovarian 109% | HS 578T breast 95.4% | NCI/ADR-RES ovarian 103% | T-47D breast 102% | BT-549 breast 94.3% | MDA-MB-435 melanoma 102% | SW-620 colon 97.2% | MCF7 breast 95.9% | HCT-116 colon 89.9% | HCC-2998 colon 101% | KM12 colon 103%

COc1cc(C(=O)/C=C/c2c(-c3ccc(F)cc3)nc3sccn23)cc(OC)c1OC
inactive: SR leukemia 26% | OVCAR-8 ovarian 34.8% | OVCAR-5 ovarian 88% | OVCAR-4 ovarian 25.7% | SK-OV-3 ovarian 47.4% | HS 578T breast 46.1% | NCI/ADR-RES ovarian 10.4% | T-47D breast 19.8% | SW-620 colon 13.7% | HCT-116 colon 23.3% | HCC-2998 colon 73.1%
active: RPMI-8226 leukemia -44.2% | OVCAR-3 ovarian 4.69% | MDA-MB-435 melanoma -72.7% | KM12 colon -12.1%

CCN(CC)CCCC(C)Nc1c2ccc(C)cc2nc2ccc(OC)cc12 (stereo not drawn)
active: SR leukemia 4.33% | RPMI-8226 leukemia 1.21% | OVCAR-4 ovarian -6.2% | HS 578T breast 0.397% | SW-620 colon -41.4% | MCF7 breast 4.31%
inactive: OVCAR-8 ovarian 34.3% | OVCAR-5 ovarian 76.2% | SK-OV-3 ovarian 55.7% | OVCAR-3 ovarian 28.9% | NCI/ADR-RES ovarian 64% | T-47D breast 70.7% | BT-549 breast 73% | MDA-MB-435 melanoma 10.2% | HCT-116 colon 16.6% | HCC-2998 colon 34.9% | KM12 colon 16.4%

NC1=NC(=O)NC1(c1ccccc1)c1ccccc1
inactive: SR leukemia 97.9% | RPMI-8226 leukemia 94.3% | OVCAR-8 ovarian 97.7% | OVCAR-5 ovarian 83.2% | OVCAR-4 ovarian 105% | SK-OV-3 ovarian 92.7% | OVCAR-3 ovarian 105% | HS 578T breast 98.3% | NCI/ADR-RES ovarian 106% | T-47D breast 80.3% | BT-549 breast 131% | MDA-MB-435 melanoma 104% | SW-620 colon 99.2% | MCF7 breast 99.8% | HCT-116 colon 99.9% | KM12 colon 103%

CCCCCCCCCCCCCC[n+]1cccc(C(N)=O)c1
inactive: OVCAR-8 ovarian 18% | OVCAR-5 ovarian 44.2% | OVCAR-4 ovarian 14.5% | SK-OV-3 ovarian 23.3% | NCI/ADR-RES ovarian 105% | T-47D breast 49.8% | MCF7 breast 39.4% | HCT-116 colon 20.8%
active: SR leukemia -25.9% | RPMI-8226 leukemia -51.2% | OVCAR-3 ovarian -32.4% | BT-549 breast -49.9% | MDA-MB-435 melanoma -36.5% | SW-620 colon 0.686% | HCC-2998 colon -51.8% | KM12 colon -87.1%

Cc1cccc(C[C@H](NC(=O)Nc2ccc(Cl)cc2F)C(=O)N[C@@H]2C(=O)N3C[C@H](O)C[C@H]3C(=O)N3CCN(C)C[C@H]3C(=O)N[C@@H](C)C(=O)N3C[C@H](C)C[C@H]3C(=O)O[C@H]2C)c1
active: HCT-116 colon 9.83%
inactive: SR leukemia 45% | RPMI-8226 leukemia 22.6% | OVCAR-8 ovarian 26.9% | OVCAR-5 ovarian 38.8% | OVCAR-4 ovarian 15.4% | IGROV1 ovarian 50.7% | OVCAR-3 ovarian 17.2% | HS 578T breast 43% | NCI/ADR-RES ovarian 107% | T-47D breast 21.5% | BT-549 breast 17.2% | MDA-MB-435 melanoma 22.1% | SW-620 colon 42.4% | MCF7 breast 23% | HCC-2998 colon 34.5% | KM12 colon 40.5%

CN(C)Cc1ccc[nH]1
inactive: SR leukemia 102% | RPMI-8226 leukemia 136% | OVCAR-8 ovarian 95.1% | OVCAR-5 ovarian 76.3% | OVCAR-4 ovarian 109% | SK-OV-3 ovarian 106% | OVCAR-3 ovarian 99.5% | NCI/ADR-RES ovarian 77.9% | T-47D breast 83.5% | MDA-MB-435 melanoma 110% | SW-620 colon 94.6% | MCF7 breast 97.9% | HCT-116 colon 77.5% | KM12 colon 108%

CCN(CC)CCCNCc1cc(-c2ccccc2)nc2ccccc12
active: SR leukemia 4.37% | NCI/ADR-RES ovarian -32% | HCT-116 colon 7.25%
inactive: RPMI-8226 leukemia 20% | OVCAR-8 ovarian 35.1% | OVCAR-5 ovarian 109% | OVCAR-4 ovarian 56.3% | SK-OV-3 ovarian 92.4% | OVCAR-3 ovarian 35.7% | T-47D breast 53.4% | BT-549 breast 75.9% | MDA-MB-435 melanoma 53.3% | SW-620 colon 24.2% | MCF7 breast 35.7% | HCC-2998 colon 101% | KM12 colon 82.6%

COc1ccc2nc3ccccc3c(NCCNCCO)c2c1
active: SR leukemia -11.1% | RPMI-8226 leukemia 2.45% | OVCAR-8 ovarian 5.82% | OVCAR-5 ovarian -4.97% | OVCAR-4 ovarian -10.4% | OVCAR-3 ovarian -41.6% | HS 578T breast -25.4% | T-47D breast 4.93% | MDA-MB-435 melanoma -53.8% | SW-620 colon -18.3% | MCF7 breast 2.08% | HCT-116 colon -36.5% | HCC-2998 colon -72.5% | KM12 colon -30.5%
inactive: SK-OV-3 ovarian 16.5% | NCI/ADR-RES ovarian 68.7%

Nc1cccc2c1C(=O)c1cccc(NC(=O)c3ccccc3)c1C2=O
active: OVCAR-3 ovarian -41.1% | NCI/ADR-RES ovarian -31.1% | SW-620 colon 7.88% | HCC-2998 colon -10.5%
inactive: SR leukemia 15.1% | RPMI-8226 leukemia 15.2% | OVCAR-8 ovarian 34.4% | OVCAR-5 ovarian 57.6% | OVCAR-4 ovarian 53% | SK-OV-3 ovarian 20.4% | T-47D breast 45.6% | BT-549 breast 24.9% | MCF7 breast 13.7% | HCT-116 colon 19.9% | KM12 colon 32.5%

Cc1ccc(NC(=O)N[C@@H](Cc2cc(F)cc(F)c2)C(=O)N[C@@H]2C(=O)N3CCC[C@H]3C(=O)N3CCOC[C@H]3C(=O)N[C@@H](C)C(=O)N3C[C@H](C)C[C@H]3C(=O)O[C@H]2C)cc1
inactive: SR leukemia 32% | RPMI-8226 leukemia 23% | OVCAR-8 ovarian 19.8% | OVCAR-5 ovarian 38% | OVCAR-4 ovarian 12.8% | IGROV1 ovarian 47.2% | OVCAR-3 ovarian 18.9% | HS 578T breast 41.9% | NCI/ADR-RES ovarian 91.5% | T-47D breast 27% | BT-549 breast 19.6% | MDA-MB-435 melanoma 21% | SW-620 colon 34.5% | MCF7 breast 25% | HCT-116 colon 12.5% | HCC-2998 colon 34.5% | KM12 colon 38.9%

O=C(Oc1ccc(Cl)cc1[N+](=O)[O-])Oc1ccc(Cl)cc1[N+](=O)[O-]
inactive: SR leukemia 82.1% | RPMI-8226 leukemia 100% | OVCAR-8 ovarian 108% | OVCAR-5 ovarian 108% | OVCAR-4 ovarian 119% | SK-OV-3 ovarian 120% | OVCAR-3 ovarian 119% | NCI/ADR-RES ovarian 119% | T-47D breast 115% | BT-549 breast 119% | MDA-MB-435 melanoma 120% | SW-620 colon 109% | MCF7 breast 103% | HCT-116 colon 113% | HCC-2998 colon 108% | KM12 colon 106%

NS(=O)(=O)c1ccc(CCN2C(=O)/C(=C\c3ccccc3)C=C2c2ccc(Cl)cc2)cc1
inactive: SR leukemia 103% | RPMI-8226 leukemia 98.3% | OVCAR-8 ovarian 98.2% | OVCAR-5 ovarian 99.4% | OVCAR-4 ovarian 95.4% | IGROV1 ovarian 91.9% | OVCAR-3 ovarian 96.9% | HS 578T breast 93.9% | NCI/ADR-RES ovarian 107% | T-47D breast 88.9% | BT-549 breast 96.4% | MDA-MB-435 melanoma 99.8% | SW-620 colon 99.2% | MCF7 breast 81.2% | HCT-116 colon 96.5% | HCC-2998 colon 105% | KM12 colon 99%

CN(C)c1cc(NN=C(c2ccc(O)cc2)c2ccc(O)cc2)c([N+](=O)[O-])cc1[N+](=O)[O-]
active: OVCAR-8 ovarian 8.9%
inactive: SR leukemia 92.2% | RPMI-8226 leukemia 131% | OVCAR-5 ovarian 98.4% | OVCAR-4 ovarian 97% | SK-OV-3 ovarian 96.5% | OVCAR-3 ovarian 95.5% | HS 578T breast 102% | NCI/ADR-RES ovarian 44.2% | T-47D breast 19.1% | MDA-MB-435 melanoma 84.9% | SW-620 colon 108% | MCF7 breast 27.2% | HCT-116 colon 33.2% | HCC-2998 colon 59.1% | KM12 colon 92%

Cc1ccc(S(=O)(=O)Nc2ccccc2)cc1N
inactive: SR leukemia 92.2% | RPMI-8226 leukemia 123% | OVCAR-8 ovarian 95.4% | OVCAR-5 ovarian 91.3% | OVCAR-4 ovarian 111% | SK-OV-3 ovarian 104% | OVCAR-3 ovarian 95.6% | NCI/ADR-RES ovarian 91% | T-47D breast 101% | BT-549 breast 49.5% | MDA-MB-435 melanoma 92.6% | SW-620 colon 99.7% | MCF7 breast 91.8% | KM12 colon 107%

Cc1ccc(C2=C/C(=C/c3ccc(Br)cc3)C(=O)N2CCc2ccc(S(N)(=O)=O)cc2)cc1
inactive: SR leukemia 87.2% | RPMI-8226 leukemia 96.1% | OVCAR-8 ovarian 95.7% | OVCAR-5 ovarian 97.2% | OVCAR-4 ovarian 91.5% | IGROV1 ovarian 85.5% | OVCAR-3 ovarian 104% | HS 578T breast 93.4% | NCI/ADR-RES ovarian 89.1% | T-47D breast 75.9% | BT-549 breast 98.1% | MDA-MB-435 melanoma 101% | SW-620 colon 103% | MCF7 breast 88.5% | HCT-116 colon 95.2% | HCC-2998 colon 105% | KM12 colon 100%

CSc1nc2sc3cc(Cl)c(Cl)cc3n2c(=N)c1C#N
inactive: SR leukemia 106% | RPMI-8226 leukemia 112% | OVCAR-8 ovarian 91.4% | OVCAR-5 ovarian 123% | OVCAR-4 ovarian 97.5% | SK-OV-3 ovarian 89.3% | OVCAR-3 ovarian 110% | HS 578T breast 91.9% | NCI/ADR-RES ovarian 101% | T-47D breast 89.4% | MDA-MB-435 melanoma 97.7% | SW-620 colon 98.1% | MCF7 breast 60.5% | HCT-116 colon 100% | HCC-2998 colon 106% | KM12 colon 98.9%

CCCCCCCCN(CCCCCCCC)CC(O)c1ccc(Cl)c(C)c1Cl (stereo not drawn)
inactive: SR leukemia 52.6% | RPMI-8226 leukemia 72.8% | OVCAR-8 ovarian 93.6% | OVCAR-5 ovarian 84.1% | OVCAR-4 ovarian 93.5% | SK-OV-3 ovarian 77.5% | OVCAR-3 ovarian 88.9% | NCI/ADR-RES ovarian 89.6% | T-47D breast 75.9% | BT-549 breast 117% | MDA-MB-435 melanoma 91.4% | SW-620 colon 44.5% | MCF7 breast 90.4% | HCT-116 colon 63.5% | HCC-2998 colon 85.3% | KM12 colon 79.6%
